From PubChem BioAssay (NCATS) come the findings set out here.

Test [1] is described as follows: qHTS assay for small molecule activators of the nuclear factor-kappa B (NF-kB) signaling pathway (AID 651749; active = well fitted activation curve with a large enough effect in the signal ratio; the % refers to the signal ratio; note: % of control where 0% means no effect). The settings on record: NF-kB-bla ME-180 cells, beta-lactamase FRET ratio, 16 h; stronger effect = higher value. The procedure, abridged: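 Stably transfected ME-180 line; NF-kB response element upstream of beta-lactamase. Treatment: compound or DMSO, 16 hr. Detection: fluorescent FRET substrate.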
On the technique in general: qHTS replaces the single test concentration by a dilution series.

A short description of test [2]: qHTS assay for small molecule disruptors of the mitochondrial membrane potential - 1 hr assay (AID 651754; calls by dose curve; note: nearly all actives have a fitted effect of over 35% in size; note: potency is the fitted concentration of half-maximal effect). The settings on record: series mostly up to 92.2 µM. The procedure, abridged:
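Steps: seed HepG2 cells and let attach overnight; pin-transfer compound or vehicle; incubate 1 hr at 37C; add Mito-MPS dye for 30 min; read two-channel fluorescence for monomer and aggregate forms.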

The nature of test [3]: qHTS assay for small molecule disruptors of the mitochondrial membrane potential - 5 hr assay (AID 651755; calls by dose curve; note: nearly all actives have a fitted effect of over 40% in size; note: potency is the fitted concentration of half-maximal effect). The settings on record: JC-1-type ratio dye; series mostly up to 92.2 µM. In short, it runs like this:
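HepG2, 2,000 cells/well, overnight attach; cpd or DMSO 5 hr, 37C/5% CO2; Mito-MPS 30 min 37C; fluor 490/535 + 540/590 nm.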

The target of test [4] is Tumor necrosis factor (Homo sapiens) (UniProt P01375). The experiment in a line: qHTS assay to identify small molecules that stimulate Tumor Necrosis Factor-alpha (TNF-alpha) secretion (AID 651757; active = well fitted curve in the direction sought with a large enough effect in the signal ratio; the % refers to the signal ratio; note: 0% is about no effect). The settings on record: Human cells, HTRF 665/615 ratio; series mostly up to 92.2 µM. In short, it runs like this:
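Secreted TNF-alpha from compound-treated THP-1 cells (17 hrs, 37 C) was quantified with a homogeneous time-resolved fluorescence antibody assay.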

Test [5] in a line: qHTS assay for environmental chemicals that activate the Aryl hydrocarbon Receptor (AhR) signaling pathway (AID 651777). Note: % of control where 0% means no effect; nearly all actives have a fitted effect of over 15% in size. The settings on record: 1A2-DRE human hepatoma cells, luciferase, 24 h; activation: stronger effect = higher value. The procedure, abridged: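 Luminescence (One-Glo, 30 min, room temperature) reports AhR-driven luciferase in stably transfected human hepatoma cells bearing DRE and CYP1A2 promoter. Cells (1,200/well) were treated with compound for 24 hr at 37 C in qHTS format.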

Test [6] concerns the target Peroxisome proliferator-activated receptor alpha (Homo sapiens) (UniProt Q07869). The experiment in a line: qHTS assay for small molecule agonists of the peroxisome proliferator-activated receptor alpha (PPARalpha) signaling pathway (AID 651778). Note: % of control where 0% means no effect. The settings on record: PathHunter PPARalpha complementation, chemiluminescence, 6 h; stronger effect = higher value. The procedure, abridged:
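Chemiluminescence from complemented enzyme reported PPARalpha activation in cells after 6 hr of compound treatment at 37 C. The detection reagent was incubated for 60 min at room temperature, and compounds were scored as agonists.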

Test [7] has as its target Arylsulfatase A (Homo sapiens) (UniProt P15289). Briefly: qHTS screen for enhancers of Arylsulfatase A (ASA1): LOPAC Validation Assay (AID 720538). Note: potency is the fitted concentration of half-maximal effect. The settings on record: ASA enzyme activity, LOPAC qHTS enhancer assay; series mostly up to 57.5 µM. The procedure, abridged: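 Read-out: fluorescence at Ex=525/Em=598 nm after 1N NaOH final stop. Patient fibroblasts carrying ASA-I179S had 48h compound exposure, then 14h room-temperature pNCS hydrolysis (0.5mM final) in lysis buffer. Signal increase = enhanced activity.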

The nature of test [8]: qHTS for compounds that reverse cellular toxicity of Amyloid beta (A-beta) peptide in yeast: LOPAC Validation Assay (AID 720559).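 Note: plate controls were DMSO for no effect and equimolar ferric chloride plus clioquinol rescue for full effect.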 The settings on record: yeast expressing A-beta; series mostly up to 46.1 µM. In short, it runs like this:
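OD600 growth readout after 48 hr at 30 C; A-beta-toxic yeast plus pinned compounds in medium. Normalization: DMSO = negative, equimolar FeCl3 + clioquinol = positive.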

A short description of test [9]: qHTS for Activators of Parkin Expression: LOPAC Validation Assay (NLuc Reporter) (AID 720572;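 note: 0% = DMSO and 100% = positive control compound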). The settings on record: Parkin promoter NanoLuc reporter cells, luminescence; series mostly up to 46.1 µM. In short, it runs like this:
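Parkin promoter-driven FLuc/NLuc neuronal reporter cells; 24 h plating, 7-pt dose response, 24 h at 37 C/5% CO2; FLuc then NanoLuc reagent, 10 min each, luminescence; DMSO/positive control normalized.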

Molecules are shown by their SMILES. “And” between values parts separate entries of the source, which are not always exact repeats. Identical values can stand only once. Unmarked numbers belong to inactive results. Results filed as inconclusive are left out. The source made the active and inactive calls. Unless noted, calls come from the whole dose curve; as a rule, active = well fitted curve in the direction sought with a large enough effect; inconclusive = small, poorly fitted or top-dose-only effect, or another doubt; inactive = no such curve, though single readings can be large; an effect the other way counts as inactive or inconclusive.

Peroxisome proliferator-activated receptor alpha (Homo sapiens), sequence (Q07869 whole entry, looked up): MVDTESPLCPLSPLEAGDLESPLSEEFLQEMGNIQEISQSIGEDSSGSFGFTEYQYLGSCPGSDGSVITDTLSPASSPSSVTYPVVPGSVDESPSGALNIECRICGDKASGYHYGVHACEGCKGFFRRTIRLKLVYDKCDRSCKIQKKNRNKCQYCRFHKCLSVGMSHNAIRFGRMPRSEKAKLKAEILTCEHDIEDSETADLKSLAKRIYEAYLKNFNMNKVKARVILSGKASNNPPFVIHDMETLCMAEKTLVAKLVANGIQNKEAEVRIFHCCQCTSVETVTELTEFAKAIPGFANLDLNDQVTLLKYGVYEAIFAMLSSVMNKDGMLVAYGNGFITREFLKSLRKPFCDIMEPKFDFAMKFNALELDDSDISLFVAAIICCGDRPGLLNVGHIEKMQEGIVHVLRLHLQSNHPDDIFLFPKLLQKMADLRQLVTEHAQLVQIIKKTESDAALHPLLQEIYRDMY
Tumor necrosis factor (Homo sapiens), sequence (P01375 whole entry, looked up): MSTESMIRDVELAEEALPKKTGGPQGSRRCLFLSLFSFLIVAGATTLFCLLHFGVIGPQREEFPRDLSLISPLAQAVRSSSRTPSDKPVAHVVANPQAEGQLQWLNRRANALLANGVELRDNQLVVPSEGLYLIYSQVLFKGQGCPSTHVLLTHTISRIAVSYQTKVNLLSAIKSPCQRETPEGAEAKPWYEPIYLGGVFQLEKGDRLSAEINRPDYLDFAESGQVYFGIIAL
Arylsulfatase A (Homo sapiens), sequence (P15289 whole entry, looked up): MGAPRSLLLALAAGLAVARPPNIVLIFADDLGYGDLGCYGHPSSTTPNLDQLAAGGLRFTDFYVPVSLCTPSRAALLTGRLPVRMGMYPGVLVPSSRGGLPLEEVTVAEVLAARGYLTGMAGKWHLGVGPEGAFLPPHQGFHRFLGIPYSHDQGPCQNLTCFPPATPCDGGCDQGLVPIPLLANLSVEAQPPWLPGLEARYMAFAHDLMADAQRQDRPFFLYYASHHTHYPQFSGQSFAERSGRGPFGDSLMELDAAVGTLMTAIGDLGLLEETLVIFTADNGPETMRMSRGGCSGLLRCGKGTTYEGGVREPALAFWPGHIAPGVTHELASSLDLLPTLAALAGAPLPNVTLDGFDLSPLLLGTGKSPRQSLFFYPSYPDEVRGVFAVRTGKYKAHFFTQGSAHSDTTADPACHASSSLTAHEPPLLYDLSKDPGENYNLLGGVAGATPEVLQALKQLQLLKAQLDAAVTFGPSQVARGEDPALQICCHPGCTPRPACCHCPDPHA

As to `O=C1CCO1`, the activation in test [1] was -0.561%; in [5], 1.44%. Besides, the Potency entry in test [2] and in [3] was “inactive” in each case. Besides, the result in test [4] was inactive. Further, the max response in [6] is -1.17%.

As to `O=[N+]([O-])C(Br)(CO)CO`, the results for the activation in test [1] and in [5] were -3.37% and 5.58%, respectively. The max response in test [6] was 0.217%.

Take `O=[N+]([O-])c1ccccc1`: the activation is -0.285% and -0.296% in test [1]; -1.49% and 0.199% in [5]. Also, the Potency entry in test [2] and in test [3] was “inactive” throughout. Besides, the result in [4] was inactive. In addition, the max response in test [6] was 0.135% and -4.33%.

Regarding `CCCCCCCCOC(=O)c1ccccc1C(=O)OCCCCCCCC`, the activation in test [1] is -1.07% and -0.62%; in test [5], -0.0695% and 0.763%. The Potency result in [2] and in [3] was “inactive” throughout. In addition, the outcome in [4] was inactive. Further, the max response in test [6] is 0.808% and 0.946%.

Turning to `Oc1cc(Cl)c(Cl)cc1Cl`, the activation in test [1] was 1.51% and -0.218%; in test [5], 3.21% and 2.24%. Moreover, the Potency in test [2] and in test [3] was 47.3 µM (active) throughout. Also, the max response in [6] was -3.77% and 0.0897%.

As for `NNC(N)=O`, the activation in [1] was -0.594%; in test [5], 0.598%. Besides, the Potency result in [2], in [3], in [7] and in test [9] was “inactive” in each case. The result in test [4] and in test [8] was inactive. Further, the max response in test [6] was -2.31%.

As to `CC12NC(Cc3ccccc31)c1ccccc12` (configuration not stated), the Potency result in [7] is “inactive”.

For the compound `NCC(CP(=O)(O)O)c1ccc(Cl)cc1` (configuration not stated), the Potency entry in [7] and in [9] was “inactive” each time. Moreover, in test [8], the result was inactive.

Turning to `[Cl-].[Cl-].[Hg+2]`, the Potency result in test [3] was “inactive”. Besides, in [5], the activation is 1.68%. For the same compound, in test [6], the max response was -13.7%.

As to `O=c1[nH]c(=O)n(Cl)c(=O)n1Cl`, in test [5], the activation was -2.06%. Further, the max response in [6] is 3.21%.

On to `C=CCN1CC[C@]23c4c5ccc(O)c4O[C@@H]2/C(=N/N=C2\CC[C@@]4(O)C6Cc7ccc(O)c8c7[C@@]4(CCN6CC=C)[C@@H]2O8)CC[C@@]3(O)C1C5`, for which the Potency entry in test [7] and in test [9] was “inactive” in each case. Further, the compound was called inactive in [8].

With `N[C@@H](Cn1ccc(=O)[nH]c1=O)C(=O)O`, the Potency result in test [7] and in test [9] was “inactive” each time. Also, the call in test [8] was inactive.

Regarding `N[C@@]1(C(=O)O)CC[C@@H](C(=O)O)C1`, the Potency result in test [7] and in test [9] was “inactive” throughout. In addition, in [8], the compound was classed as inactive.

Regarding `CC[C@H](C)[C@H]1O[C@]2(C=C[C@@H]1C)C[C@@H]1C[C@@H](C/C=C(\C)[C@@H](O[C@H]3C[C@H](OC)[C@@H](O[C@H]4C[C@H](OC)[C@@H](O)[C@H](C)O4)[C@H](C)O3)[C@@H](C)/C=C/C=C3\CO[C@@H]4[C@H](O)C(C)=C[C@@H](C(=O)O1)[C@]34O)O2`, the activation in test [5] was -12.2%. Besides, in test [6], the max response is 7.18%.

As to `CCCN(CCC)C1Cc2cc(OC)c(OC)cc2C1`, the Potency entry in test [7] and in [9] was “inactive” each time. In test [8], the call was inactive.

In the case of `C[C@]12Cc3cn4c(nc3C=C1CCC1C2CC[C@@]2(C)[C@H]1CC[C@@]2(O)C#N)nc1ccccc14` (some centres not stated), in [7], the Potency entry was “inactive”. In addition, in [8], the call was inactive.

For `C[C@H]1CC[C@@H]2[C@@H](C)[C@H]3[C@H](C[C@H]4[C@@H]5CC=C6CC(O[C@@H]7O[C@H](CO)[C@H](O)[C@H](O[C@@H]8O[C@H](CO)[C@@H](O)[C@H](O)[C@H]8O)[C@H]7O[C@H]7O[C@@H](C)[C@H](O)[C@@H](O)[C@H]7O)CC[C@]6(C)[C@H]5CC[C@]34C)N2C1` (some centres not stated), the Potency in test [2] and in test [3] was 33.5 µM (active) throughout. Further, the outcome in test [4] was inactive. In addition, the activation in test [5] was -8.71%. Moreover, the max response in test [6] is -0.952%.

For the compound `Clc1cc(I)cc(Cl)c1NC1=NCCN1`, the Potency entry in [7] and in [9] was “inactive” throughout. Further, the compound was classed as inactive in test [8].

As to `CN1CC[C@@]2(C)c3cc(O)ccc3N(C)C12` (some centres not stated), the Potency result in test [7] and in test [9] was “inactive” in each case. For the same compound, in test [8], the call was inactive.

For the compound `CCCN(CCC)C1CCc2cccc(O)c2C1` (configuration not stated), the Potency result in test [7] and in [9] was “inactive” in each case. For the same compound, the compound was classed as inactive in test [8].

Turning to `Nc1ccc(CCN2CCN(c3cccc(C(F)(F)F)c3)CC2)cc1`, the Potency entry in test [7] and in [9] was “inactive” throughout. For the same compound, the compound was called inactive in test [8].

For the compound `CC1OC1P(=O)(O)O` (configuration not stated), the Potency result in [7] was “inactive”.

With `CCCN1CCC[C@@H](c2cccc(O)c2)C1`, the Potency result in [7] and in test [9] was “inactive” in each case. Also, the compound was classed as inactive in [8].

In the case of `O=C1CC[C@@]2(O)C3Cc4ccc(O)c5c4C2(CCN3CC2CC2)[C@H]1O5` (some centres not stated), the Potency in [7] was 0.426 µM (active). The compound was called inactive in test [8]. The Potency result in test [9] was “inactive”.

Turning to `CCCCCl`, the Potency result in test [2] and in test [3] was “inactive” in each case. Moreover, the outcome in test [4] was inactive. Besides, in test [5], the activation was -0.771%. Moreover, the max response in test [6] is -3.81%.

With `CNc1ccc2oc(C[C@H]3O[C@@]4(CC[C@H]3C)O[C@H]([C@H](C)C(=O)c3ccc[nH]3)[C@H](C)C[C@H]4C)nc2c1C(=O)O`, the Potency entry in test [7] and in [9] was “inactive” throughout. The compound was called inactive in test [8].

With `O=CC=O`, the Potency result in test [2] and in test [3] was “inactive” throughout. Further, the outcome in test [4] was inactive. Moreover, in [5], the activation is -1.42%. Besides, the max response in [6] was -5.03%.
